In PubChem BioAssay:
Calls of active or inactive are those of the source.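 How the source made its calls, unless noted: active means NADPH fluorescence slope more negative than the mean of all samples by about 3 SD, 99.7% confidence; inactive means the rest.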

Key:
[1] = inhibitors of TNFa-induced NFkB p65 translocation, primary screen, imaging, HUVEC, MLSMR starter and 10KST1 sets (AID 438;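 active means inhibition above 20% together with a positive visual image hit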;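 further: compound added about 3h40 before a 20 min TNFalpha stimulation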;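 on inhibition: signal is the nuclear over cytoplasmic p65 intensity ratio per well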); conditions: HUVEC TNFa-induced p65 nuclear translocation; cell count: measured here: nuclei count (cytotoxicity indicator), at 2.08 µM; inhibition: at 2 µM, stronger effect = higher value, 0% TNFa-plus-vehicle, 100% no-TNFa wells
[2] = inhibitors of mutant huntingtin aggregation, primary screen, imaging, exon1htt(103Q)mCFP cells, high-content imaging (AID 483;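 active means visual image review flags a hit and inhibition of aggregation exceeds 20%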;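 further: compound exposure lasted 3 days before fixation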;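 on nuclei count: percent of the per-plate median nuclei count of sample wells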); conditions: exon1htt(103Q)mCFP cell line, aggregate imaging, at 2 µM; inhibition of aggregation: stronger effect = higher value; nuclei count: measured here: cell count, toxicity
[3] = inhibitors of E-selectin induction by TNFa, primary screen, imaging, HUVEC, immunofluorescence, MLSMR starter and 10KST1 sets (AID 487;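 active means visually confirmed hit in the image check and inhibition above 20%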;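 on inhibition: signal is fraction of cell area covered by stained E-selectin grains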;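 on nuclei count: 100% = median nuclei count of all wells on the same plate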); conditions: HUVEC TNFalpha-induced E-selectin immunofluorescence imaging, at 2 µM; inhibition: stronger effect = higher value; nuclei count: measured here: cell number, toxicity
[4] = target: Voltage-gated potassium channel subunit beta-2 (Rattus norvegicus) (UniProt P62483); assay: KvBeta enzyme negative modulators, primary screen, biochemical, NADPH fluorescence (AID 622;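 active means fluorescence slope higher than the sample average by over 3 SD, cut at about -0.22 in these data, passing the limit was not always enough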;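 further: slope of raw intensity against log time taken from 70 to 1610 s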); conditions: recombinant KvBeta, 4-cyanobenzaldehyde reduction, at 10 µM, stronger effect = higher value
[5] = target: Voltage-gated potassium channel subunit beta-2 (Rattus norvegicus) (UniProt P62483); assay: KvBeta positive modulators, primary screen, biochemical, NADPH fluorescence (AID 623); conditions: Recombinant KvBeta, NADPH fluorescence decrease slope, 10 min; at 10 µM; stronger effect = lower value;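 further: fluorescence intensity change per second fitted from 20 to 320 s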
[6] = target: Alpha-2C adrenergic receptor (Homo sapiens) (UniProt P18825); assay: modulators of alpha2C/GIRK thallium flux, primary screen, cell-based, HEK293 alpha2C/GIRK1/2 (AID 624;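 active means fluorescence slope after compound addition differing from the mean of all screened samples at 99.7% confidence, in either direction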;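 further: slope of fluorescence ratio to pre-addition baseline per second over 15 to 24 s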); conditions: thallium flux BTC fluorescence, at 10 µM, actives lie on both sides
[7] = inhibitors of Sendai virus-induced IRF3 signaling, primary screen, TLR/RLR signaling modifier project, cell-based, Sendai virus stimulus, luciferase, 10K MLSCN set (AID 602276;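 active means inhibition at or above 50% at 10 µM; inactive means inhibition below 50%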;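 further: firefly luciferase from ISG56 promoter only with Renilla not read in this screen; 0% = Sendai virus plus DMSO and 100% = medium plus DMSO without virus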); conditions: HEK293 RL24 IRF3 luciferase reporter, at 10 µM, stronger effect = higher value
[8] = inhibitors of poly I:C-induced TLR3 signaling, primary screen, cell-based, poly I:C stimulus, luciferase, 10K MLSCN set (AID 602277;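 active means inhibition of the reporter signal at or above 50%; inactive means inhibition below 50%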); conditions: HEK293-TLR3 RL24 IRF3 luciferase reporter, at 10 µM, stronger effect = higher value

Alpha-2C adrenergic receptor (Homo sapiens), sequence (P18825 whole entry, looked up): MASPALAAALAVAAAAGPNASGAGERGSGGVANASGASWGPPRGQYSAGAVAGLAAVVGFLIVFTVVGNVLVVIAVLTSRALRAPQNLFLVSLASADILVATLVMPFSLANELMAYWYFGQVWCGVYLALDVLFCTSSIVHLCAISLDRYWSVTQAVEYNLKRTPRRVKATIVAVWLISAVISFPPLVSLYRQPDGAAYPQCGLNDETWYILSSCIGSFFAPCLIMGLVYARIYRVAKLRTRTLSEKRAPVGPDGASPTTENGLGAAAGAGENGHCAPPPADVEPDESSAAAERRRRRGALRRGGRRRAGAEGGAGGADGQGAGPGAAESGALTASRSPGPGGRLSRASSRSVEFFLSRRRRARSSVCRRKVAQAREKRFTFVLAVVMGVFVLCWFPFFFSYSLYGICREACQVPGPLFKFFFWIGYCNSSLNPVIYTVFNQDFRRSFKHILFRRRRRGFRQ
Voltage-gated potassium channel subunit beta-2 (Rattus norvegicus), sequence (P62483 whole entry, looked up): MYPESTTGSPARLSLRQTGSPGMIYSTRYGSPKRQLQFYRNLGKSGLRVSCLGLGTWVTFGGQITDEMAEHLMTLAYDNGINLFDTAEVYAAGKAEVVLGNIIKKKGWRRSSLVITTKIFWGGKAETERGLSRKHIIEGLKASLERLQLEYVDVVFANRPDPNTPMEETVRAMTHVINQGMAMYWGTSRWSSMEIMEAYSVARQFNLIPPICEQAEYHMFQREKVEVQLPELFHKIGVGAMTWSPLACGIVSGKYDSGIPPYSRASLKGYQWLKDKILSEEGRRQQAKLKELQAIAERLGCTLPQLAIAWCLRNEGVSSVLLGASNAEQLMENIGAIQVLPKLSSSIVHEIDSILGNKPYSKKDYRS

SMILES	cell count [1]	inhibition [1]	inhibition of aggregation [2]	nuclei count [2]	inhibition [3]	nuclei count [3]	fluorescence slope [4]	NADPH fluorescence slope [5]	slope [6]	inhibition [7]	inhibition [8]
CC(C)OC(=O)CSc1nnc(-c2ccco2)n1N	618	0% (inactive)	7.4% (inactive)	93.2%	-1% (inactive)	97.5%	-0.422 (inactive)	-2.8e-05 (inactive)	0.00405 (inactive)	0.828% (inactive)	17% (inactive)
Cc1cccc(C)c1NC(=O)c1cc(S(=O)(=O)N2CCOCC2)ccc1F	341	10.3% (inactive)	-3.7% (inactive)	56.5%	-213% (inactive)	80.9%	-0.302 (inactive)	-1e-05 (inactive)	0.00325 (inactive)	11.2% (inactive)	26.3% (inactive)
COc1cccc(NC(=O)CSc2nnnn2C(C)C)c1	738	6.1% (inactive)	-20.3% (inactive)	109%	-4.8% (inactive)	123%	-0.538 (inactive)	-9e-05 (inactive)	0.00723 (inactive)	0.303% (inactive)	-4.86% (inactive)
CCOc1ccccc1Nc1nnc(SCC(=O)N2CCCC2)s1	655	1% (inactive)	12.1% (inactive)	106%	-65.3% (inactive)	100%	-0.609 (inactive)	1.4e-05 (inactive)	0.00607 (inactive)	4.86% (inactive)	12.3% (inactive)
COc1ccc(S(=O)(=O)Cc2ccc(C(=O)N3CCN(c4ccccc4)CC3)o2)cc1	524	-8.3% (inactive)	5.7% (inactive)	70.9%	-89.5% (inactive)	133%	-0.44 (inactive)	-4.3e-05 (inactive)	0.00594 (inactive)	-7.36% (inactive)	26.1% (inactive)
CCn1cc(C(=O)OCc2ccc(F)cc2)c(=O)c2ccc(C)nc21	360	0.4% (inactive)	-17.1% (inactive)	102%	-16.9% (inactive)	98%	-0.428 (inactive)	-2.4e-05 (inactive)	0.00561 (inactive)	11.6% (inactive)	-3.06% (inactive)
CC(C)OC(=O)CSc1nnc(-c2cccnc2)n1Cc1ccccc1	706	-16.4% (inactive)	8.1% (inactive)	88.7%	5.1% (inactive)	98.8%	-0.356 (inactive)	-4.8e-05 (inactive)	0.00509 (inactive)	8.88% (inactive)	10.9% (inactive)
Cc1cccc(NC(=O)CC2NC3CCCCC3NC2=O)c1 (centres undefined)	384	-4.8% (inactive)	-8.2% (inactive)	81%	6.9% (inactive)	106%	-0.358 (inactive)	-2.9e-05 (inactive)	0.00297 (inactive)	13.5% (inactive)	14.2% (inactive)
Cc1cc(C)c(C#N)c(SCC(=O)Nc2ccc(S(=O)(=O)Nc3onc(C)c3C)cc2)n1	607	2.9% (inactive)	3.9% (inactive)	103%	-59.1% (inactive)	122%	-0.448 (inactive)	1.9e-05 (inactive)	0.00553 (inactive)	9.61% (inactive)	24.3% (inactive)
CCOc1ccc(NCCC(=O)c2ccc3c(c2)OCO3)cc1	624	-5.4% (inactive)	29.9% (inactive)	96.9%	0% (inactive)	103%	-0.326 (inactive)	8.4e-06 (inactive)	0.00304 (inactive)	2.87% (inactive)	12.5% (inactive)
CCN1CCN(c2nc(C)nc3c2sc(=S)n3C)CC1	640	-4.8% (inactive)	7.2% (inactive)	82.9%	-24.6% (inactive)	109%	-0.587 (inactive)	-2.8e-05 (inactive)	0.00433 (inactive)	-3.52% (inactive)	18% (inactive)
COC(=O)c1cc(=O)n(Cc2ccc3c(c2)OCO3)c(=Nc2ccccc2)s1	575	2.9% (inactive)	8.9% (inactive)	124%	-30.3% (inactive)	107%	-0.545 (inactive)	-3.4e-05 (inactive)	0.00623 (inactive)	12.2% (inactive)	27.1% (inactive)
O=C(OCN1C(=O)c2ccccc2C1=O)c1ccc2c(=O)n3c(nc2c1)CCC3	380	-26.1% (inactive)	29.8% (inactive)	79.3%	74.4% (inactive)	96.4%	-0.581 (inactive)	-6.9e-05 (inactive)	0.00527 (inactive)	5.92% (inactive)	16.5% (inactive)
CN(C)CCCN1C(=O)c2oc3ccc(Cl)cc3c(=O)c2C1c1cccnc1 (centres undefined)	611	-3.3% (inactive)	-16.3% (inactive)	112%	-27% (inactive)	122%	-0.546 (inactive)	-5.3e-05 (inactive)	0.00766 (inactive)	13.5% (inactive)	39% (inactive)
